Data published in PubChem BioAssay (EPA / NIEHS).
Records with an inconclusive call do not appear. Active and inactive are the calls of the source. The calls were made as follows, unless noted: active = hit-call score of the fitted dose curve at least 0.9, where 1 is the maximum; inactive = score below 0.9.

Experiments:
[1] = read-out: Interleukin-1 alpha (IL1a), IL1A (gene 3552); experiment: BSK_LPS_IL1a: BioMAP Diversity Plus: LPS Assay for Interleukin-1 alpha (IL1a) Biomarker Activity (AID 2283080); details: primary human HUVEC with PBMC; actives raise or lower the signal
Outline: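 HUVEC/PBMC co-culture, LPS system; 24 h after dosing; IL-1a by ELISA; gain or loss of signal fitted bidirectionally vs DMSO baseline.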

[2] = read-out: Monocyte Chemoattractant Protein-1 (MCP1), CCL2 (gene 6347); experiment: BSK_LPS_MCP1: BioMAP Diversity Plus: LPS Assay for Monocyte Chemoattractant Protein-1 (MCP1) Biomarker Activity (AID 2283081); details: primary human HUVEC with PBMC; actives raise or lower the signal
Outline: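 ELISA read-out of MCP-1 after 24 h chemical dosing of a human umbilical vein endothelial cell/peripheral blood mononuclear cell co-culture stimulated with LPS. Gain or loss of signal fitted relative to DMSO controls.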

[3] = BSK_LPS_PGE2: BioMAP Diversity Plus: LPS Assay for Prostaglandin E2 (PGE2) Biomarker Activity (AID 2283082); details: primary human HUVEC with PBMC; actives raise or lower the signal;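 also: secreted prostaglandin E2 measured by ELISA in LPS-stimulated co-culture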
Outline: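 Primary human endothelial cells and blood mononuclear cells, co-cultured with LPS, receive test chemical; PGE2 ELISA follows at 24 h, with SRB-stained parallel cultures flagging cytotoxicity.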

[4] = read-out: Tissue Factor, F3 (gene 2152); experiment: BSK_LPS_TissueFactor: BioMAP Diversity Plus: LPS Assay for Tissue Factor Biomarker Activity (AID 2283084); details: primary human HUVEC with PBMC; actives raise or lower the signal
Outline: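 HUVEC/PBMC co-culture, LPS-activated; CD142 ELISA read 24 h post-dose; bidirectional curve fit vs DMSO negative control.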

[5] = read-out: Tumor necrosis factor (Homo sapiens) (UniProt P01375); experiment: BSK_LPS_TNFa: BioMAP Diversity Plus: LPS Assay for Tumour Necrosis Factor alpha (TNFa) Biomarker Activity (AID 2283085); details: primary human HUVEC with PBMC; actives raise or lower the signal
Outline: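 ELISA-based TNFa endpoint in a human endothelial–PBMC co-culture sampled 24 h post-exposure. Curves were fitted in both directions using DMSO as baseline of activity.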

[6] = read-out: Vascular cell adhesion molecule 1 (VCAM1), VCAM1 (gene 7412); experiment: BSK_LPS_VCAM1: BioMAP Diversity Plus: LPS Assay for Vascular cell adhesion molecule 1 (VCAM1) Biomarker Activity (AID 2283086); details: primary human HUVEC with PBMC; actives raise or lower the signal
Outline: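 Measured by ELISA: VCAM-1 in LPS-activated HUVEC/PBMC co-cultures 24 h after treatment. Values reflect bidirectional fitting with DMSO as baseline.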

CD38, CD38 (gene 952) = experiment: BSK_SAg_CD38: BioMAP Diversity Plus: SAg Assay for CD38 Biomarker Activity (AID 2283087); details: primary human HUVEC with PBMC; actives raise or lower the signal
Outline: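 Measures CD38 on a human endothelial/PBMC co-culture driven by SEB and TSST-1, 24 h after compound exposure, using ELISA with fluorescence detection; DMSO defines baseline for bidirectional curve fitting.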

CD40, CD40 (gene 958) = experiment: BSK_SAg_CD40: BioMAP Diversity Plus: SAg Assay for CD40 Biomarker Activity (AID 2283088); details: primary human HUVEC with PBMC; actives raise or lower the signal
Outline: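 HUVEC/PBMC co-culture, 24 h post-dose; CD40 by ELISA, fluorescence intensity; bidirectional fit vs DMSO negative control.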

CD69, CD69 (gene 969) = experiment: BSK_SAg_CD69: BioMAP Diversity Plus: SAg Assay for CD69 Biomarker Activity (AID 2283089); details: primary human HUVEC with PBMC; actives raise or lower the signal
Outline: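 HUVEC co-cultured with PBMC were dosed with chemical, and CD69 was measured by ELISA with fluorescence read-out 24 h later. Bidirectional curve fitting used DMSO as negative control and activity baseline.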

[7] = read-out: Monocyte Chemoattractant Protein-1 (MCP1), CCL2 (gene 6347); experiment: BSK_SAg_MCP1: BioMAP Diversity Plus: SAg Assay for Monocyte Chemoattractant Protein-1 (MCP1) Biomarker Activity (AID 2283090); details: primary human HUVEC with PBMC; actives raise or lower the signal
Outline: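 Values derive from bidirectional fitting of ELISA-measured MCP1 against DMSO controls. Readings were taken 24 h after dosing human vascular endothelial cells co-cultured with peripheral blood mononuclear cells under superantigen stimulation.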

[8] = read-out: E-selectin (Homo sapiens) (UniProt P16581); experiment: BSK_SAg_Eselectin: BioMAP Diversity Plus: SAg Assay for Eselectin Biomarker Activity (AID 2283091); details: primary human HUVEC with PBMC; actives raise or lower the signal
Outline: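 E-selectin ELISA readout at 24 h post-dosing in human umbilical vein endothelial cell/PBMC co-culture; gain or loss of signal fitted relative to DMSO baseline.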

[9] = read-out: Monokine induced gamma interferon (MIG), CXCL9 (gene 4283); experiment: BSK_SAg_MIG: BioMAP Diversity Plus: SAg Assay for Monokine induced gamma interferon (MIG) Biomarker Activity (AID 2283092); details: primary human HUVEC with PBMC; actives raise or lower the signal
Outline: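 HUVEC plus human PBMC co-culture, chemicals dosed and MIG (CXCL9) quantified by ELISA at 24 h. Bidirectional curve fitting against DMSO as negative control and baseline, so both gain and loss of signal count as activity.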

[10] = BSK_SAg_PBMCCytotoxicity: PBMC Cytotoxicity Assessment in the BioMAP Diversity Plus: SAg Assay (AID 2283093); details: primary human HUVEC with PBMC;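 also: PBMC viability measured as Alamar Blue reduction fluorescence at 546/580 nm; fitted both ways against DMSO so a hit may be loss or gain of signal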
Outline: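 Alamar Blue reduction (6 h, 546/580 nm) reports PBMC cytotoxicity after 90 h superantigen activation (SEB, TSST-1; 20 ng/mL final each) with 1 h compound pre-treatment. Gain or loss of signal fitted versus DMSO.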

[11] = read-out: Interleukin-8 (IL8), CXCL8 (gene 3576); experiment: BSK_SAg_IL8: BioMAP Diversity Plus: SAg Assay for Interleukin-8 (IL8) Biomarker Activity (AID 2283094); details: primary human HUVEC with PBMC; actives raise or lower the signal
Outline: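 Primary human endothelial cells with PBMC, exposed 24 h; IL-8 determined by ELISA, analysed bidirectionally relative to DMSO.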

[12] = BSK_SAg_SRB: Viability Assessment in the BioMAP Diversity Plus: SAg Assay (AID 2283096); details: primary human HUVEC with PBMC;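 also: cells read one day after compound addition; hits may be either gain or loss of signal compared with DMSO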
Outline: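 This overt-cytotoxicity endpoint quantifies protein in human endothelial/PBMC co-cultures at 24 h using SRB absorbance (560 nm) after trichloroacetic acid fixation. Values reflect signal change from the DMSO negative control, fitted bidirectionally.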

[13] = read-out: Macrophage colony-stimulating factor (MCSF), CSF1 (gene 1435); experiment: BSK_LPS_MCSF: BioMAP Diversity Plus: LPS Assay for Macrophage colony-stimulating factor (MCSF) Biomarker Activity (AID 2283083); details: primary human HUVEC with PBMC; actives raise or lower the signal
Outline: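 HUVEC + PBMC co-culture (human primary), 24 h post-dose; M-CSF by ELISA; gain/loss of signal fitted bidirectionally vs DMSO baseline.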

[14] = BSK_SAg_Proliferation: Cell Proliferation Assessment in the BioMAP Diversity Plus: SAg Assay (AID 2283095); details: primary human HUVEC with PBMC;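 also: relative cell number as total protein by SRB absorbance in sub-confluent culture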
Outline: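 A human primary co-culture of umbilical vein endothelium and blood mononuclear cells receives compound; relative cell number is quantified at 96 h by SRB staining and 560 nm absorbance, with DMSO-referenced bidirectional curve fitting.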

[15] = target: human CYP2A6, CYP2A6 (gene 1548) (UniProt P11509); experiment: NVS_ADME_hCYP2A6: NovaScreen (NVS) CYP450-related Enzyme Activity (ADME) Assay for human CYP2A6 (AID 2283099; active = hit-call score of the fitted dose curve at least 0.9, where 1 is the maximum)
human CYP2A6, CYP2A6 (gene 1548), sequence (P11509 whole entry, looked up): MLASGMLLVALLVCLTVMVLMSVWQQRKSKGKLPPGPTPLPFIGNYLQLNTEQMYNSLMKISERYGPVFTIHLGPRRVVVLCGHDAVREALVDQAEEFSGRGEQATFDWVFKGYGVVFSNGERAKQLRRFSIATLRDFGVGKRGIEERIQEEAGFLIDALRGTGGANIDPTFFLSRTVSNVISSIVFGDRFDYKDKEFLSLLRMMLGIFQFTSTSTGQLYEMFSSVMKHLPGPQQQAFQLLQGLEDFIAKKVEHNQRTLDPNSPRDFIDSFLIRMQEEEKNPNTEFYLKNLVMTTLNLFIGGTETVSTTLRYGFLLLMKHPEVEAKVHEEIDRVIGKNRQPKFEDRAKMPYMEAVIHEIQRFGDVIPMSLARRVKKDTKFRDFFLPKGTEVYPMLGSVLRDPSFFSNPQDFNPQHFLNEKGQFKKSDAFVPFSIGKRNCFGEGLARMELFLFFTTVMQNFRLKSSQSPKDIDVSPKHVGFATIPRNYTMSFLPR
Outline: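 Insect-cell-expressed human CYP2A6 enzyme activity measured by fluorescence intensity 0.5 hour post-dosing. Compounds screened at 10 uM in duplicate, then hits tested singly in concentration series (max 20 uM); acetonitrile baseline.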

[16] = target: human CYP1A1, CYP1A1 (gene 1543) (UniProt P04798); experiment: NVS_ADME_hCYP1A1: NovaScreen (NVS) CYP450-related Enzyme Activity (ADME) Assay for human CYP1A1 (AID 2283100; active = hit-call score of the fitted dose curve at least 0.9, where 1 is the maximum)
human CYP1A1, CYP1A1 (gene 1543), sequence (P04798 whole entry, looked up): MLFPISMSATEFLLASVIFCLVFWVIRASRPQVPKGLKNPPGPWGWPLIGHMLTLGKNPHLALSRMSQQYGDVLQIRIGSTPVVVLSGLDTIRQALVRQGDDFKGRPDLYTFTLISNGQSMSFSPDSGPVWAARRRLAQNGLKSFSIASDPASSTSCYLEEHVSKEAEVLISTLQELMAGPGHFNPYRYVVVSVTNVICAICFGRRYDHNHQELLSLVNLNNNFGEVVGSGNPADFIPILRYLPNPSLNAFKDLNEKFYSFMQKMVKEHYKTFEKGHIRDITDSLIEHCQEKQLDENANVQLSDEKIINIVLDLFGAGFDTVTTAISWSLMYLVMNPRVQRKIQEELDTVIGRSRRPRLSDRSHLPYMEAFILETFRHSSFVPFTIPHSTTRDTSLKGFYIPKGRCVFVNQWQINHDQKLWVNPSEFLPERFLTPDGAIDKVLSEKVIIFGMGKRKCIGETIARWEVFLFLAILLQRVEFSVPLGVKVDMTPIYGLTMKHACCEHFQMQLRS
Outline: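 Read-out: fluorescence intensity from enzymatic turnover of substrate by recombinant CYP1A1, loss of signal indicating inhibition. Incubation 1 h post-dose. Primary single-point 10 uM in duplicate; actives rerun singly with top concentration 20 uM.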

E-selectin (Homo sapiens), sequence (P16581 whole entry, looked up): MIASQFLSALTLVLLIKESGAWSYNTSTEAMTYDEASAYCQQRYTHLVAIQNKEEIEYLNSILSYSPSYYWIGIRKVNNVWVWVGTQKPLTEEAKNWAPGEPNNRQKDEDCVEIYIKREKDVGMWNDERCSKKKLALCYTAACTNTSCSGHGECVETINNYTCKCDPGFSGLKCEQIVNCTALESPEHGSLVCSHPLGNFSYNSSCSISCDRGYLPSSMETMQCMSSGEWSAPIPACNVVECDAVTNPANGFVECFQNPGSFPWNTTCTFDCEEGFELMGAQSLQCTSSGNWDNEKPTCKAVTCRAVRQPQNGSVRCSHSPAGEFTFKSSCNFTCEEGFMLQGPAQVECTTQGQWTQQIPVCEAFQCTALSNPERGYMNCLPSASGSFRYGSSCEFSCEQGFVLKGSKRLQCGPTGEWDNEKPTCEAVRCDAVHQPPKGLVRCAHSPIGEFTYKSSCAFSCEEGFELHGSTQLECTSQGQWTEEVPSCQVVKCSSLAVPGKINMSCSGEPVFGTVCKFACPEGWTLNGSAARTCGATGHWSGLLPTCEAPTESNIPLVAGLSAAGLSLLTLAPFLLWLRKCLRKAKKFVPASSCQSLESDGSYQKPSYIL
Tumor necrosis factor (Homo sapiens), sequence (P01375 whole entry, looked up): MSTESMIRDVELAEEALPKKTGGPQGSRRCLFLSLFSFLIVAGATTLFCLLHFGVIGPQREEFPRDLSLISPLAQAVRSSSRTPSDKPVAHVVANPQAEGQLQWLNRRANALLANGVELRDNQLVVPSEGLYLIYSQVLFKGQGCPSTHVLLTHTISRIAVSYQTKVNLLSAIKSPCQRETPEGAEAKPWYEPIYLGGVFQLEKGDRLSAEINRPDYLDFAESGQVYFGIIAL

With `CC1(C(=O)Nc2ccc(O)c(Cl)c2Cl)CCCCC1` the outcome [1] was “inactive”, the outcome [2] was “inactive” and the AC50 [3] was 5.46 µM (active). For the same molecule, the outcome [4] was “inactive”, the outcome [5] was “inactive” and the outcome [6] was “inactive”. For the same molecule, the outcome (CD38, CD38 (gene 952)) was “inactive”, the outcome (CD40, CD40 (gene 958)) was “inactive” and the outcome (CD69, CD69 (gene 969)) was “inactive”. For the same molecule, the outcome [7] was “inactive”, the outcome [8] was “inactive” and the outcome [9] was “inactive”. For the same molecule, the outcome [10] was “inactive”, the outcome [11] was “inactive” and the outcome [12] was “inactive”.
In the case of `Nc1c(Cl)cc([N+](=O)[O-])cc1Cl`, the outcome [1] is reported as “inactive”, the outcome [2] is reported as “inactive” and the outcome [13] is reported as “inactive”. The outcome [4] was “inactive”, the outcome [5] was “inactive” and the outcome [6] was “inactive”. For the same molecule, the outcome (CD38, CD38 (gene 952)) was “inactive”, the outcome (CD69, CD69 (gene 969)) was “inactive” and the outcome [7] was “inactive”. For the same molecule, the AC50 [8] was 10.1 µM (active), the outcome [9] was “inactive” and the outcome [10] was “inactive”. The outcome [11] was “inactive”, the outcome [14] was “inactive” and the outcome [12] was “inactive”. The AC50 [15] was 2.05 µM (active).
For `CCOP(=S)(OCC)Oc1ccc2c(C)c(Cl)c(=O)oc2c1`, the outcome [1] was “inactive”, the outcome [2] was “inactive” and the outcome [13] was “inactive”. For the same molecule, the outcome [4] was “inactive”, the outcome [5] was “inactive” and the outcome [6] was “inactive”. The outcome (CD38, CD38 (gene 952)) was “inactive”, the outcome (CD69, CD69 (gene 969)) was “inactive” and the outcome [7] was “inactive”. The AC50 [8] was 5.21 µM (active), the outcome [9] was “inactive” and the outcome [10] was “inactive”. For the same molecule, the outcome [11] was “inactive”, the AC50 [14] was 5.08 µM (active) and the outcome [12] was “inactive”. For the same molecule, the AC50 [16] was 0.352 µM (active).
For `Nc1nc(N)nc(NC2CC2)n1`, the outcome [1] was “inactive”, the outcome [2] was “inactive” and the outcome [13] was “inactive”. The outcome [4] was “inactive”, the outcome [5] was “inactive” and the outcome [6] was “inactive”. For the same molecule, the outcome (CD38, CD38 (gene 952)) was “inactive”, the outcome (CD40, CD40 (gene 958)) was “inactive” and the outcome (CD69, CD69 (gene 969)) was “inactive”. For the same molecule, the outcome [7] was “inactive”, the outcome [8] was “inactive” and the outcome [9] was “inactive”. For the same molecule, the outcome [10] was “inactive”, the outcome [11] was “inactive” and the outcome [14] was “inactive”. For the same molecule, the outcome [12] was “inactive”.
